Bioassay records deposited in PubChem by National Center for Advancing Translational Sciences (NCATS).
Most compounds without a hit are left out; they make up all but 7.6% or so of the library.
VP16 counter – Gal4-VP16 reporter inhibition counter-screen; 310,000 compounds, 3.5% hits; Drosophila S2 Gal4-VP16 UAS-luciferase, luminescence, 20 h; Potency, µM (highest dose often 53.6 µM), usual class: inhibitors;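 also: Gal4-VP16 expression switched on by copper sulfate through the metallothionein promoter; nearly all actives have a fitted effect of over 50% in size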
BRCA1 expr up – increases BRCA1 expression; 380,000 compounds, 1.1% hits; Potency, µM (doses to about 46.1 µM), actives largely listed as activators; MCF7-BRCA1-FFLuc reporter, luminescence, 48 h; response scale: scaled: vehicle 0%, 10 µM genistein 100%; AID 624202; also: nearly all actives have a fitted effect of over 80% in size
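Luminescence from a BRCA1-driven firefly luciferase in MCF7 cells was the read-out, taken 15 min after substrate addition following 48 h compound exposure at 37 °C. Data were normalized to a 10 microM genistein control and DMSO vehicle.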
p53 reactivator – mutant p53 re-activation in reporter cells. 320,000 compounds, 0.063% hits. H1299 p53-A138V BP100-luciferase reporter, luminescence, 24 h. Potency, µM (series often up to 92.2 µM), most hits filed as activators; also: nearly all actives have a fitted effect of over 45% in size
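H1299 (p53-null), stable ts p53-A138V + BP100-Luc; 1000 cells/well, Opti-MEM/10% FBS; cpd 4 pt, 1:5; 24 h, 37 deg C, 5% CO2; detection reagent 10 min RT; luminescence.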
Giardia killer – Giardia lamblia killing | Giardia lamblia trophozoite viability | activity change, % at 7.66 µM, hits read low | 340,000 compounds, 0.15% hits; in the data active = activity change below about -80%; inconclusive = between about -30% and that limit;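 also: parasites exposed to compound for two days anaerobically before the ATP read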
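Anaerobic 48 hrs incubation at 37 deg C of 100 trophozoites/well with test compounds; ATPLite 1-Step luminescence, 15-30 min RT, reports cellular ATP as viability.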
RORgamma inh – blocks mouse ROR gamma transcriptional activity; P51450; Drosophila S2 Gal4-RORgamma UAS-luciferase reporter, 20 h; Potency, µM (doses to about 53.6 µM), actives largely listed as inhibitors; 310,000 compounds, 5.4% hits; AID 2551; also: nearly all actives have a fitted effect of over 60% in size
Target sequence (P51450 whole entry, looked up, the tested form may be a part): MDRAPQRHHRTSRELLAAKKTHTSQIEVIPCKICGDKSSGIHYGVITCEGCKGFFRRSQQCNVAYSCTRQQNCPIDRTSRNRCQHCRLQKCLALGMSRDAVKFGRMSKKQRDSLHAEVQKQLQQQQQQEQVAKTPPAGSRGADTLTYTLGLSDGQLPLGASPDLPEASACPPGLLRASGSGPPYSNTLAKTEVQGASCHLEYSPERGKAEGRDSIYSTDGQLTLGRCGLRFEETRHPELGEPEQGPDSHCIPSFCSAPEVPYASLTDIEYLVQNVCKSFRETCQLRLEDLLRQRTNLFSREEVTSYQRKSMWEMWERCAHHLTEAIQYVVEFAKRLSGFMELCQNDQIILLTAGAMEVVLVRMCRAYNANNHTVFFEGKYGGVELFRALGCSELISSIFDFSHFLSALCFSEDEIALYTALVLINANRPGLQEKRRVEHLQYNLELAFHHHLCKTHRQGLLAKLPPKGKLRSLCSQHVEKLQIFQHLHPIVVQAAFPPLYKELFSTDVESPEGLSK
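Luminescence from a UAS-regulated Photinus luciferase reporter in stably transfected Drosophila Schneider cells is measured; decreased signal marks ROR gamma inhibition. Fusion expression is induced by 700 uM copper sulfate for 20 hr.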
ELG1 repair inh – inhibitors of ELG1-dependent DNA repair in HEK293T cells. 330,000 compounds, 2.3% hits. HEK293T ELG1-luciferase reporter, luminescence, 16 h; DNA damage induced by 5-fluorouridine. Potency, µM (doses to about 46.1 µM), most hits filed as inhibitors; also: nearly all actives have a fitted effect of over 55% in size
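Step one: seed 2,000 cells per well. Step two: pin-transfer compound or DMSO alongside 5-fluorouridine. Step three: incubate 16 hr, 37 °C, 5% CO2. Step four: add ONE-Glo, wait 30 min, read luminescence.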
Numbers stand for hits; 0 = inactive; ? = inconclusive; - = no result shown; [ ] = another dose, or the depositor's remark. Unless noted, calls follow the shape of the dose curve; as a rule, active = well fitted curve in the direction sought with a large enough effect; inconclusive = small, poorly fitted or top-dose-only effect, or another doubt; inactive = no such curve, though single readings can be large; an effect the other way counts as inactive or inconclusive.

SMILES	VP16 counter	BRCA1 expr up	p53 reactivator	Giardia killer	RORgamma inh	ELG1 repair inh
COc1ccc(NC(=S)Nc2cccc3cnccc23)cc1	0	0	0	0	0	0
NC(=O)c1nsnc1-c1ccccc1O	0	0	0	0	22.4µM	0
CC(=O)Nc1ccccc1C(=O)C(=O)Nc1ccc(C(=O)NCC2CCCO2)cc1 (configuration not stated)	0	0	0	0	0	0
CC(C)NC(=O)NC(=O)COC(=O)CCCSc1nc2ccccc2s1	6.31µM	0	0	0	11.2µM	0
CC1=NN(c2cccc(C(=O)O)c2)C(=O)/C1=C\C=C\c1ccco1	?	0	?	0	3.5µM	?
CC(C)c1ccc(OCC(=O)NC2=NCCS2)cc1	0[10 µM]	0	0	0	14µM	?
COc1cccc(NC(=O)CN(C)CC(=O)Nc2ccc(C)c([N+](=O)[O-])c2)c1	?	0	0	0	?	18µM
O=C(OCC(=O)N1CCN(c2ccccc2)CC1)c1cnc(Cl)c(Cl)c1	0	-	0	-	0	0
CC(=O)NN1C(=O)c2ccccc2NC1c1ccccc1O (configuration not stated)	?	0	0	0	11.2µM	0
COC(=O)c1ccc(C2C(C(=O)c3ccc(C)o3)=C(O)C(=O)N2c2cc(C)on2)cc1 (configuration not stated)	0	0	0	0	0	0
Cc1[nH]n(C(N)=S)c(=O)c1N=Nc1cccc(Cl)c1	1.6µM	?	?	0	0.28µM	?
CCCOc1ccc(-c2cn3ccccc3n2)cc1	?	0	0	?	4.5µM	?
O=C(NCc1cccc(Cl)c1)c1cnn2c1NC(c1ccco1)CC2C(F)(F)F (configuration not stated)	0	0	0	0	0	?
C[C@H]1CN([C@@H](C)CO)C(=O)CCCn2cc(nn2)CO[C@@H]1CN(C)S(=O)(=O)c1ccc(C#N)cc1	-	0	-	-	-	-
C=CCn1c(COc2ccc(OC)cc2)nc2ccccc21	0	?	0	0	0	?
O=C(CSc1n[nH]c(-c2ccccn2)n1)Nc1ccccc1F	5µM	0	0	0	3.5µM	0
O=C(COc1ccccc1Br)c1ccc2c(c1)OCO2	-	0	0	0	-	?
COc1cccc(NC(=S)NCCc2ccccn2)c1	18µM	0	0	0	?	?
CCN(c1ccccc1)S(=O)(=O)c1ccc(C(=O)N(CCCN(C)C)c2nc3cc4c(cc3s2)OCO4)cc1	?	0	0	0	0	?
COc1cc2cnc(-c3ccccc3)c(-c3cccc(C(F)(F)F)c3)c2cc1OC	-	0	0	0	-	13µM
O=C(COC(=O)c1ccc2c(c1)OCO2)Nc1cccc(F)c1	-	0	0	0	-	0
CC(=O)c1ccc(NC(=S)NCCc2ccc(S(N)(=O)=O)cc2)cc1	0	0	?	0	?	0
CC1CC(c2ccccc2)=Nc2ccccc2N1 (configuration not stated)	0	0	0	0	0	?
COCC(=O)NCc1ccc2c(c1)OCO2	0	0	0	0	0	0
COc1cccc(NC(=O)C2CCCN2S(=O)(=O)c2ccc3nc(-c4ccccc4)[nH]c3c2)c1 (configuration not stated)	-	0	-	-	-	-
SMILES	VP16 counter	BRCA1 expr up	p53 reactivator	Giardia killer	RORgamma inh	ELG1 repair inh
Cc1ccn2cc(C(=O)Nc3ccc4c(c3)OCCO4)nc2c1	4.5µM	0	0	0	1.3µM	?
O=C(N/N=C/c1ccco1)c1ccccc1OCc1ccccc1Cl	0	0	0	0	0	?
CCn1nc(C)c(Oc2ccccc2O)c1C	0	0	0	0	0	?
Cc1ccccc1OCC(=O)Nc1ccc2c(c1)Cc1ccccc1-2	?	?	0	0	0	0
Cc1cc(C)c2nc(NNC(=O)c3cc(-c4cccs4)nc4ccccc34)sc2c1	10µM	0	?	0	1.8µM	?
O=C(NC(=S)Nc1cccc([N+](=O)[O-])c1)C1CCCC1	?	0	?	0	13µM	0
COc1ccccc1N/N=C1\COC(C)(C)CC1=O	0	0	0	0	0	?
CCC1=NN(C(=O)C(=O)Nc2ccccc2OC)C(O)(C(F)(F)F)C1 (configuration not stated)	?	0	0	0	12.6µM	0
CCC(=O)N1CCC2(CC1)Oc1ccc(F)cc1C(=O)C21CC(c2ccc(Cl)cc2)=NO1 (configuration not stated)	0	0	0	0	0	0
O=C(Nc1ccc(N2CCOCC2)c(Cl)c1)c1cccnc1	0	?	?	0	0	0
Cc1csc(NC(=O)CN2C(=O)c3ccccc3S2(=O)=O)n1	0	0	0	?	0	0
COc1ccc(CC(=O)N2CCN(c3ccccn3)CC2)cc1OC	0	0	0	0	0	0
COc1ccccc1CNCC(c1ccccc1)c1ccccc1	0	-	0	-	0	0
O=C1N[C@H](Cc2ccccc2)COC(=O)[C@@H](Cc2ccc(F)cc2)CC/C=C/C[C@H]1CC(=O)N(CCO)Cc1ccccc1	-	0	0	0	-	20.6µM
COc1ccc(CCNC(=S)NCCc2c[nH]c3ccccc23)cc1	?	0	0	0	12.6µM	0
COCCNC(=O)CSC1=N/C(=C/c2ccc(Cl)c(Cl)c2)C(=O)N1c1ccccc1F	?	0	0	0	0	?
Cc1ccc(CC2S/C(=N/c3ccccn3)NC2=O)cc1 (configuration not stated)	3.5µM	0	0	0	2.8µM	?
O=C(NCCc1cccs1)C1CCC(=O)N(CCc2cccc(F)c2)C1 (configuration not stated)	0	0	0	0	0	0
COc1ccc(Cn2c(=O)[nH]c3cc(C(=O)N4CCN(c5ccccc5OC)CC4)ccc3c2=O)cc1	0	0	0	0	0	21µM
CC(Cc1ccccc1)NC(=S)CN1CCCC1=S (configuration not stated)	?	0	0	0	8.9µM	?
CC(C)C(=O)NC(=S)Nc1ccc(S(=O)(=O)NC2CCCCC2)cc1	?	0	0	0	?	12µM
COc1cccc(C(=O)CC(=O)C(=O)Nc2cc(OC)c(OC)c(OC)c2)c1	0	-	0	-	0	0
CN1CCc2c(n(CC(O)CN3C(=O)c4ccccc4S3(=O)=O)c3ccccc23)C1=O (configuration not stated)	0	0	0	0	?	15µM
CCN(CC)CCn1c(C)nc2ccccc21	0	0	0	0	0	0
CC(C)(C)OC(=O)C(Cc1ccc(OC(C)(C)C)cc1)NC(=O)CNC(=O)OCc1ccccc1 (configuration not stated)	?	0	0	0	?	8.2µM
CCCOc1cccc(OCC(=O)Nc2nc3ccccc3[nH]2)c1	?	0	0	0	10µM	0
